Some test systems named below: HCT-15 colon; HT29 colon; SNB-75 CNS; SNB-19 CNS; U251 CNS; PC-3 prostate; SK-MEL-5 melanoma; UACC-62 melanoma; LOX IMVI melanoma; SK-MEL-28 melanoma.
Holding throughout (test): NCI-60 one-dose screen, 48 h (100 = growth as untreated, 0 = no growth, -100 = all killed)
Holding throughout (conditions): 10 µM unless noted

The panel holds about 83,000 compounds, 20% with a hit somewhere; the sample as a whole holds those more often.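 The test compound was applied at a single concentration to cells in 96-well plates for 48 hours, and percent growth was recorded.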 A number with no mark means an inactive call. Activity calls are given as the source filed them. The calls were made as follows: active = growth percent below 10; inactive = the rest.

`COc1cc2c(/C=C3/C(=O)Nc4ccc(O)cc43)c(Cl)n(Cc3cc(OC)c(OC)c(OC)c3)c2cc1C`: the growth was 38.1% in the test with HCT-15 colon; 10.4% with HT29 colon; 32.2% with SNB-75 CNS; 20.2% in the test on SNB-19 CNS; 32.2% in the test with U251 CNS; 11.3% in the test on PC-3 prostate. Also, the growth is -64.5% (active) in the test on SK-MEL-5 melanoma, 36.6% in the test with UACC-62 melanoma, 39.7% with LOX IMVI melanoma and 45.2% with SK-MEL-28 melanoma.

Take `Cc1ccc(-c2cn3cc([N+](=O)[O-])ccc3n2)cc1`: the growth is 80.2% in the test on HCT-15 colon; 91.6% in the test on HT29 colon; 77.5% in the test on SNB-75 CNS; 92.1% in the test on SNB-19 CNS; 85.6% with U251 CNS; 77.1% with PC-3 prostate. The growth in the test with SK-MEL-5 melanoma was 58.9%; with UACC-62 melanoma, 82.6%; in the test on LOX IMVI melanoma, 58.3%; with SK-MEL-28 melanoma, 94.3%.

Take `CC(CCC(=O)O)[C@H]1CCC2C3C(=O)C[C@@H]4CC(=O)CC[C@]4(C)C3CC(=O)[C@@]21C` (stereo not given in full): the growth in the test on HCT-15 colon was 105%; in the test on HT29 colon it was 117%; in the test with SNB-75 CNS, 110%; in the test with SNB-19 CNS it was 101%; in the test on U251 CNS, 95%; in the test on PC-3 prostate, 92.8%. Further, the growth with SK-MEL-5 melanoma was 105%; in the test on UACC-62 melanoma, 93.2%; with LOX IMVI melanoma, 92.5%; in the test on SK-MEL-28 melanoma it was 119%.

Regarding `S=c1[nH]nc(Cn2c3ccccc3c3ccncc32)o1`, the growth was 110% with HCT-15 colon; 94.6% in the test with HT29 colon; 102% with SNB-75 CNS; 98.6% with SNB-19 CNS; 94.8% in the test on U251 CNS; 99.4% with PC-3 prostate. Besides, the growth is 102% with SK-MEL-5 melanoma, 93.3% in the test on UACC-62 melanoma, 97.8% in the test with LOX IMVI melanoma and 101% in the test on SK-MEL-28 melanoma.

As for `CSc1nc(N)nc2c1ncn2C`, the growth in the test with HCT-15 colon is 102%; in the test with HT29 colon it was 87.1%; in the test with SNB-75 CNS, 96.4%; in the test with SNB-19 CNS it was 110%; in the test with U251 CNS, 95.4%; with PC-3 prostate, 72.5%. In addition, the growth with SK-MEL-5 melanoma is 100%; with UACC-62 melanoma, 102%; in the test with LOX IMVI melanoma, 92.6%; with SK-MEL-28 melanoma it was 109%.

For `O=C(Nc1ccc(-n2ccc3c(NC(=O)c4ccccc4)ncnc32)cc1)Nc1ccc(Cl)c(Cl)c1`, the growth was 0.689% (active) in the test on HCT-15 colon; -58.2% (active) in the test with HT29 colon; -5.84% (active) with SNB-75 CNS; 15.6% in the test on SNB-19 CNS; -58.6% (active) with U251 CNS; -52.3% (active) with PC-3 prostate. In addition, the growth in the test with SK-MEL-5 melanoma was 13.7%; in the test on UACC-62 melanoma, 48.5%; with LOX IMVI melanoma, 45.5%; in the test on SK-MEL-28 melanoma, 5.26% (active).

For `CC1OC(n2c3ccccc3c3c4c(c5c6ccccc6[nH]c5c32)C(=O)N(CCN[C@@H]2CCC[C@H]2N)C4=O)CC(O)C1O` (stereo not given in full), the growth in the test on HCT-15 colon is 70.2%; with HT29 colon, 0.0923% (active); in the test on SNB-75 CNS, 12.5%; in the test with SNB-19 CNS, 14.8%; in the test on U251 CNS, 7.39% (active); with PC-3 prostate, 9.72% (active). Besides, the growth in the test on SK-MEL-5 melanoma was -48.6% (active); with UACC-62 melanoma, 17.9%; with LOX IMVI melanoma it was 0.411% (active); with SK-MEL-28 melanoma, 45.3%.

For `Cc1ccc(-c2nc3c(N=Nc4ccc(S(N)(=O)=O)cc4)c(N)nn3c(N)c2C#N)cc1`, the growth is 82.5% in the test on HCT-15 colon; 35.8% in the test with HT29 colon; 49% with SNB-75 CNS; 58% in the test with SNB-19 CNS; 31.8% with U251 CNS; 32.4% with PC-3 prostate. For the same compound, the growth is -52.2% (active) in the test on SK-MEL-5 melanoma, 52.9% with UACC-62 melanoma, 22.5% with LOX IMVI melanoma and 52.8% with SK-MEL-28 melanoma.

`C=C1C(=O)O[C@H]2[C@H]1CC/C(COC(=O)n1ccnc1C)=C\CC[C@@]1(C)O[C@@H]21`: the growth is 93.6% in the test with HCT-15 colon; 95.4% with HT29 colon; 93.2% in the test on SNB-75 CNS; 95.3% with SNB-19 CNS; 95.1% in the test on U251 CNS; 97.2% in the test with PC-3 prostate. In addition, the growth in the test on SK-MEL-5 melanoma was 106%; in the test on UACC-62 melanoma, 98.6%; with LOX IMVI melanoma, 95%; in the test on SK-MEL-28 melanoma, 100%.

Regarding `CC(=S)Nc1ccccc1`, the growth in the test with HCT-15 colon is 99.4%; in the test with HT29 colon, 94.3%; in the test on SNB-75 CNS, 87.3%; in the test on SNB-19 CNS, 97.8%; in the test on U251 CNS, 96.2%; with PC-3 prostate, 84.9%. The growth is 98% with SK-MEL-5 melanoma, 96.8% with UACC-62 melanoma, 91.2% in the test on LOX IMVI melanoma and 112% in the test on SK-MEL-28 melanoma.

`CC(=O)N1N=C2N(Cc3ccccc3)C(=O)c3c(sc4c3CCCC4)N2C1c1cn(-c2ccccc2)nc1-c1ccc(Cl)cc1` (stereo not given): the growth in the test with HCT-15 colon is 96.9%; with HT29 colon, 107%; in the test with SNB-75 CNS, 99.3%; with SNB-19 CNS, 94.2%; in the test with U251 CNS, 87.2%; in the test with PC-3 prostate, 92.6%. The growth in the test on SK-MEL-5 melanoma is 102%; in the test on UACC-62 melanoma, 95.5%; in the test on LOX IMVI melanoma it was 92.9%; with SK-MEL-28 melanoma, 104%.

Turning to `COc1ccc(-c2nn(-c3ccc(NC(=O)Nc4cc(C(F)(F)F)cc(C(F)(F)F)c4)cc3)cc2-c2ccncc2)cc1Cl`, the growth with HCT-15 colon was 9.81% (active); in the test with HT29 colon, 11.7%; with SNB-75 CNS, 34.4%; in the test on SNB-19 CNS, 31.5%; in the test on U251 CNS, 11.8%; with PC-3 prostate it was 3.33% (active). The growth is 9.61% (active) in the test with SK-MEL-5 melanoma, 15.6% with UACC-62 melanoma, 15% with LOX IMVI melanoma and 30.1% with SK-MEL-28 melanoma.

As for `COc1cccc(-c2nc3sccn3c2-c2ccnc(NCCNC(=O)Nc3cccc(C(F)(F)F)c3)n2)c1`, the growth in the test with HCT-15 colon is 45.9%; with HT29 colon, 44.1%; in the test on SNB-75 CNS, 71.8%; in the test with SNB-19 CNS, 74.8%; in the test with U251 CNS it was 58.1%; in the test on PC-3 prostate, 32.9%. In addition, the growth was 51.5% in the test with SK-MEL-5 melanoma, 50.5% with UACC-62 melanoma, 44.3% in the test on LOX IMVI melanoma and 78.4% with SK-MEL-28 melanoma.
